According to PubChem BioAssay (Tox21):
Values joined by “and” are separate entries in the source; they are usually repeats but may differ in a detail not shown here. Equal values may be shown once. Inconclusive results are not listed. A call without a number means that no potency is given here. The source holds several records for some structures; these can differ, active in one and inactive in another. Active and inactive are the calls of the source. Unless noted, calls follow the shape of the dose curve; as a rule, active = well fitted curve in the direction sought with a large enough effect in the repeat runs; inconclusive = weak or mixed curves; inactive = no such curve, though single readings can be large; an effect the other way counts as inactive or inconclusive.

Key:
[1] = target: Peroxisome proliferator-activated receptor delta (Homo sapiens) (UniProt Q03181); assay: qHTS assay to identify small molecule agonists of the peroxisome proliferator-activated receptor delta (PPARd) signaling pathway (AID 743212; calls by dose curve)
Peroxisome proliferator-activated receptor delta (Homo sapiens), sequence (Q03181 whole entry, looked up): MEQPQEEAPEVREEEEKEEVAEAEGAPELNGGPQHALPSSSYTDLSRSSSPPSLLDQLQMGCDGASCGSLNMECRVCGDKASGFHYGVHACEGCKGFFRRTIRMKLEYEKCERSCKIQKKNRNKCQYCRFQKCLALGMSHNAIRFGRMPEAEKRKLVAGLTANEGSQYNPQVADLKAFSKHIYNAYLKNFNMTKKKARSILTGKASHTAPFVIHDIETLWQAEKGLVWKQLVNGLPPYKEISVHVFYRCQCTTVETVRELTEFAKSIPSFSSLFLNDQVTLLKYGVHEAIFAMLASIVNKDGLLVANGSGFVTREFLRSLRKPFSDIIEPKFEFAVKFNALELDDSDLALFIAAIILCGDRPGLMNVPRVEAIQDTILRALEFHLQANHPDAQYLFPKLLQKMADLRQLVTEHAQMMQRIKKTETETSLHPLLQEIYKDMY
Method in brief: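 A PPARd-bla HEK293H line with beta-lactamase under an Upstream Activator Sequence is treated with compounds at 37 C. Substrate loading for 2 h at room temperature precedes the fluorescence measurement.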

[2] = qHTS assay to identify small molecule agonists of the farnesoid-X-receptor (FXR) signaling pathway - cell viability counter screen (AID 743218); also: nearly all actives have a fitted effect of over 45% in size; also: potency is read from the fitted curve at half-maximal effect
Method in brief: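 Parallel cytotoxicity test: compound-treated (16 h, 37 C) HEK 293T FXR-bla reporter cells were lysed with CellTiter-Glo and luminescence recorded.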

[3] = qHTS assay to identify small molecule antagonists of the farnesoid-X-receptor (FXR) signaling pathway - cell viability counter screen (AID 743221; active = well fitted cell-killing curve with a large enough effect in the repeat runs, not every such curve was filed as active; also: nearly all actives have a fitted effect of over 50% in size)
Method in brief: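 GeneBLAzer FXR-UAS-bla HEK 293T cells, compound plus chenodeoxycholic acid (50 uM final), 16 h at 37 C. CellTiter-Glo added to the same wells after the beta-lactamase read; luminescence read after 30 min at room temperature as viability.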

[4] = target: Vitamin D3 receptor (Homo sapiens) (UniProt P11473); assay: qHTS assay to identify small molecule agonists of the vitamin D receptor (VDR) signaling pathway (AID 743222; calls by dose curve)
Vitamin D3 receptor (Homo sapiens), sequence (P11473 whole entry, looked up): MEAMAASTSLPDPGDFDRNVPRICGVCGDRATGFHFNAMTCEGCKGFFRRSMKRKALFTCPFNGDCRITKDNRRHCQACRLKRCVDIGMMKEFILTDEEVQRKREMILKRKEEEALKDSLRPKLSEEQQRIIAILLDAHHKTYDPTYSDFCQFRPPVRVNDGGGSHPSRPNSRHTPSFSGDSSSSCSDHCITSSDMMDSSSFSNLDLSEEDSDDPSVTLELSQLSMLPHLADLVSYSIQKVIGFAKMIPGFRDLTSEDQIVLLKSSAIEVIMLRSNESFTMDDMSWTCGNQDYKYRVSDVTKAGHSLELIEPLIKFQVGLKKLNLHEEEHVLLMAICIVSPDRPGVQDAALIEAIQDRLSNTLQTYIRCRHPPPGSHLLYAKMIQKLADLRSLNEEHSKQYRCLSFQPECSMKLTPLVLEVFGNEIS
Method in brief: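 In VDR-bla cells, compound-induced beta-lactamase expression is quantified by FRET substrate fluorescence. Treatment lasts 16 h at 37C; substrate develops 2 h at room temperature.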

[5] = target: Vitamin D3 receptor (Homo sapiens) (UniProt P11473); assay: qHTS assay to identify small molecule antagonists of the vitamin D receptor (VDR) signaling pathway (AID 743223; active = well fitted inhibition curve with a large enough effect in the signal ratio in the repeat runs, not every such curve was filed as active; the % refers to the signal ratio)
Method in brief: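 VDR-bla cells were treated with compound plus 3 nM final 1alpha,25-dihydroxyvitamin D3 for 16 h at 37C. Beta-lactamase reporter read by B/G FRET substrate fluorescence after 2 h at room temperature. qHTS format.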

[6] = qHTS assay to identify small molecule antagonists of the vitamin D receptor (VDR) signaling pathway - cell viability counter screen (AID 743225); also: nearly all actives have a fitted effect of over 50% in size; also: potency is read from the fitted curve at half-maximal effect
Method in brief: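 VDR-UAS-bla HEK 293T cells were plated and incubated 4 h at 37C, then dosed with compound plus 3 nM (final) 1-alpha,25-dihydroxyvitamin D3 for 16 h. After the 2 h beta-lactamase read, viability in the same wells was read as CellTiter-Glo luminescence after 30 min at room temperature.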

[7] = qHTS assay to identify small molecule agonists of the endoplasmic reticulum stress response signaling pathway (AID 1159516; active = well fitted activation curve with a large enough effect in the signal ratio in the repeat runs, not every such curve was filed as active; the % refers to the signal ratio)
Method in brief: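 An ESRE-bla HeLa cell assay: compounds were pin-transferred from DMSO onto overnight-plated cells and left 5 hr at 37 C. Substrate was then loaded for 2 hr at room temperature before reading fluorescence at 460 nm and 530 nm.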

[8] = qHTS assay to identify small molecule agonists of the endoplasmic reticulum stress response signaling pathway - cell viability counter screen (AID 1159517; calls by dose curve; also: nearly all actives have a fitted effect of over 50% in size; also: potency is read from the fitted curve at half-maximal effect)
Method in brief: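 CellTiter-Glo was added to wells already read for beta-lactamase FRET, and luminescence was recorded 30 min later. Cells: ESRE-bla HeLa, 1,500 per well, compound exposure 5 hr at 37 C.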

[9] = qHTS assay to identify small molecule agonists of the AP-1 signaling pathway - cell viability counter screen (AID 1159525; calls by dose curve; also: nearly all actives have a fitted effect of over 55% in size; also: potency is read from the fitted curve at half-maximal effect)
Method in brief: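 ME-180 AP-1-bla, 2500 cells/well, Opti-MEM + 0.5% dialyzed FBS; overnight 37 °C; cpd 15-pt titration, 5 h 37 °C; CellTiter-Glo 30 min RT; luminescence read; normalised to TOAB and DMSO controls.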

[10] = target: Retinoic acid receptor RXR-alpha (Homo sapiens) (UniProt P19793); assay: qHTS assay to identify small molecule agonists of the RXR signaling pathway (AID 1159527; calls by dose curve; also: nearly all actives have a fitted effect of over 35% in size)
Retinoic acid receptor RXR-alpha (Homo sapiens), sequence (P19793 whole entry, looked up): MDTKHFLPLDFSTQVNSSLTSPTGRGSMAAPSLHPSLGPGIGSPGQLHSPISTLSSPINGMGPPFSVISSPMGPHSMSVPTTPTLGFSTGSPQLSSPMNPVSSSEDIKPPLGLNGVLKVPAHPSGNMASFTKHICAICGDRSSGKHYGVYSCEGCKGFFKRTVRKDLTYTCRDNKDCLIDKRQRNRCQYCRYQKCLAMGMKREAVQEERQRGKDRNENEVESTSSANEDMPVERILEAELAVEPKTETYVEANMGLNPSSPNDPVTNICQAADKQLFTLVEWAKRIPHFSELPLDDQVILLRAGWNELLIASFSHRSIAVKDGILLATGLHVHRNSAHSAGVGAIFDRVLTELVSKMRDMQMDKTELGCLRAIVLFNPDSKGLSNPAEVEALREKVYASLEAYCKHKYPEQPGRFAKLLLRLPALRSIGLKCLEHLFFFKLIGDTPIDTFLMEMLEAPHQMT
Method in brief: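 GeneBLAzer RXR-alpha-UAS-bla HEK 293T cells in 2% charcoal-stripped FBS medium were exposed to compounds for 16 hr at 37 C in agonist mode. Beta-lactamase reporter read as 460/530 nm FRET ratio after 2 hr substrate loading.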

[11] = qHTS assay to identify small molecule agonists of the peroxisome proliferator-activated receptor delta (PPARd) signaling pathway - cell viability counter screen (AID 743211); also: nearly all actives have a fitted effect of over 55% in size; also: potency is read from the fitted curve at half-maximal effect
Method in brief: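 PPARd-bla HEK293H cells (3000/well) were pre-incubated 5 h at 37 C, then exposed to compound for 17 h at 37 C. After 2 h with LiveBLAzer substrate, CellTiter-Glo was added to the same wells; luminescence read after 30 min at room temperature.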

[12] = qHTS assay to identify small molecule antagonists of the peroxisome proliferator-activated receptor delta (PPARd) signaling pathway - cell viability counter screen (AID 743213); also: nearly all actives have a fitted effect of over 50% in size; also: potency is read from the fitted curve at half-maximal effect
Method in brief: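 Agonist-stimulated (L165041, 300 nM final) HEK293H PPARd UAS-bla cells are exposed to compounds for 17 h at 37 C, and ATP-based luminescence (CellTiter-Glo) from the same wells reports cytotoxicity.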

[13] = qHTS assay to identify small molecule antagonists of the retinoid-related orphan receptor gamma (ROR-gamma) signaling pathway - cell viability counter screen (AID 1159520); also: nearly all actives have a fitted effect of over 50% in size; also: potency is read from the fitted curve at half-maximal effect
Method in brief: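 Tet-on ROR gamma CHO cells (1,000/well) were plated 4 hr, given compounds in DMSO for 2 hr at 37 C, then induced with 1 uM final doxycycline for 16 hr. Viability was read as ATP by CellTiter-Glo luminescence after 30 min.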

[14] = target: Nuclear receptor ROR-gamma (Homo sapiens) (UniProt P51449); assay: qHTS assay to identify small molecule antagonists of the retinoid-related orphan receptor gamma (ROR-gamma) signaling pathway (AID 1159521; also: nearly all actives have a fitted effect of over 50% in size; also: potency is read from the fitted curve at half-maximal effect)
Method in brief: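 Tet-on ROR-gamma CHO cells with ROR response element-luciferase reporter; compounds added 2 hr before 1 uM doxycycline induction, then 16 hr at 37 C. Antagonism scored as decreased ONE-Glo luminescence.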

[15] = qHTS assay to identify small molecule agonists of the AP-1 signaling pathway (AID 1159526; calls by dose curve)
[16] = qHTS assay to identify small molecule agonists of the vitamin D receptor (VDR) signaling pathway - cell viability counter screen (AID 743224); also: nearly all actives have a fitted effect of over 50% in size; also: potency is read from the fitted curve at half-maximal effect
Method in brief: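 Plated VDR-bla cells (4 h, 37C) received compound, incubated 16 h, then LiveBLAzer substrate 2 h RT; CellTiter-Glo added afterwards, luminescence read at 30 min.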

[17] = target: Bile acid receptor (Homo sapiens) (UniProt Q96RI1); assay: qHTS assay to identify small molecule agonists of the farnesoid-X-receptor (FXR) signaling pathway (AID 743220; active = well fitted activation curve with a large enough effect in the signal ratio in the repeat runs, not every such curve was filed as active; the % refers to the signal ratio)
Bile acid receptor (Homo sapiens), sequence (Q96RI1 whole entry, looked up): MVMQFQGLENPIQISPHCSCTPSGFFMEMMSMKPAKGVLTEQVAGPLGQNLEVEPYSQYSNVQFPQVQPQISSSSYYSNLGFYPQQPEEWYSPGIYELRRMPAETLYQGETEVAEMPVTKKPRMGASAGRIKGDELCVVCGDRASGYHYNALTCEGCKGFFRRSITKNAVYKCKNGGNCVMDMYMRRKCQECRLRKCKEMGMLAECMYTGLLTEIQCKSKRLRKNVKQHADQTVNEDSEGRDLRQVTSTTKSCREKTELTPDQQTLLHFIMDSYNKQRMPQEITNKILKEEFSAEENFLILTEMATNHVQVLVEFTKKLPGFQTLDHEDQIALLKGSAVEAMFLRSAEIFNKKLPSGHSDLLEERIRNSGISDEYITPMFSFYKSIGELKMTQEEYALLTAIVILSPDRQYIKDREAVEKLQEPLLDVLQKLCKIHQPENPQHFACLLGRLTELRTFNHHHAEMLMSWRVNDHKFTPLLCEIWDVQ
Method in brief: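 Beta-lactamase reporter under UAS control in GeneBLAzer FXR HEK 293T cells (5000/well) measured with LiveBLAzer FRET substrate after 2 h at room temperature. Compound exposure lasted 16 h at 37C.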

[18] = target: Peroxisome proliferator-activated receptor delta (Homo sapiens) (UniProt Q03181); assay: qHTS assay to identify small molecule antagonists of the peroxisome proliferator-activated receptor delta (PPARd) signaling pathway (AID 743215; active = well fitted inhibition curve with a large enough effect in the signal ratio in the repeat runs, not every such curve was filed as active; the % refers to the signal ratio; also: series mostly up to about 62 µM)
Method in brief: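 HEK293H UAS-bla, PPARd; agonist L165041 300 nM final with cpd in DMSO; 37 C 17 h; FRET substrate, RT 2 h; fluorescence intensity.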

Row | SMILES | Potency [1] | Potency [2] | Potency [3] | Potency [4] | Potency [5] | Potency [6] | Potency [7] | Potency [8] | Potency [9] | outcome [10] | Potency [11] | Potency [12] | Potency [13] | Potency [14] | Potency [15] | Potency [16] | outcome [17] | Potency [18]
1 | COc1ccc(N)cc1N | inactive | inactive | inactive | inactive | inactive | inactive | inactive | inactive | 50.5 µM (active) and inactive | inactive |  |  |  |  |  |  |  | 
2 | CCOCCOC(C)=O |  | inactive | inactive | inactive |  |  | inactive |  | inactive |  | inactive | inactive | inactive | inactive | inactive |  |  | 
3 | COc1cc(N)c(Cl)cc1C(=O)NC1CN2CCC1CC2 (configuration not stated) |  | inactive | inactive |  |  |  |  | inactive | inactive | inactive |  | inactive | inactive | inactive | inactive | inactive |  | 
4 | CS(=O)(=O)c1ccc(C(=O)C2C(=O)CCCC2=O)c([N+](=O)[O-])c1 |  |  |  |  |  |  | inactive |  |  |  |  |  | inactive |  |  |  | inactive | 
5 | CN(C)[C@@H]1C(=O)C(C(N)=O)=C(O)[C@@]2(O)C(=O)C3=C(O)c4c(O)ccc(Cl)c4[C@@](C)(O)[C@H]3C[C@@H]12 |  | inactive |  |  |  | inactive |  | inactive | inactive |  |  | inactive | inactive | 49.6 µM (active) |  | inactive | inactive | 
6 | Cc1cc(SCc2sc(-c3ccc(C(F)(F)F)c(F)c3)nc2C)ccc1OCC(=O)O |  |  | inactive |  |  |  | inactive |  | inactive |  | 38.9 µM (active) | 12.3 µM (active) | inactive |  |  | 49 µM (active) |  | 
7 | CC(C)N1C(=O)N(c2ccccc2)CSC1=NC(C)(C)C | inactive |  |  | inactive |  |  | inactive | inactive |  |  |  |  |  |  |  | 49 µM (active) |  | 
8 | ClC(Cl)=C(c1ccc(Cl)cc1)c1ccc(Cl)cc1 | inactive | 38.9 µM (active) |  | inactive | inactive |  |  | 54.9 µM (active) | 44.7 µM (active) |  | 24.5 µM (active) | inactive | inactive | 62.6 µM (active) |  | inactive and 38.9 µM (active) | inactive | inactive
9 | Clc1ccc(C(Cl)(Cl)Cl)c(Cl)c1 | inactive | inactive | inactive | inactive | inactive | inactive | inactive |  | inactive | inactive | inactive | inactive | inactive | inactive | inactive | inactive |  | inactive
10 | O=[N+]([O-])c1cc(C(F)(F)F)c(Cl)c([N+](=O)[O-])c1Cl |  | 7.76 µM (active) |  |  |  | 21.9 µM (active) |  | 12.3 µM (active) |  |  | 11 µM (active) | 7.76 µM (active) | 27.3 µM (active) | 6.11 µM (active) |  | 12.3 µM (active) |  | 
11 | CC(c1ccc(O)cc1)c1ccc(O)cc1 |  |  | inactive |  |  | inactive | inactive | inactive | inactive | inactive | inactive | inactive |  | inactive and 61.1 µM (active) | inactive | inactive |  | 
